20 compounds from PubChem BioAssay (Tox21) can be followed below.

Results filed as inconclusive are left out. Entries that show only a call come without a potency. The source made the active and inactive calls. The call rests on the fitted dose curve; in most records, active means well fitted cell-killing curve with a large enough effect in the repeat runs; inconclusive means weak or mixed curves, or effect the other way; inactive means flat fitted curve, though single readings scatter.

The nature of the test: qHTS assay to identify small molecule that activate the aryl hydrocarbon receptor (AhR) signaling pathway - cell viability counter screen (AID 743086).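 Further: HepG2 liver cells carrying the AhR DRE luciferase reporter; nearly all actives have a fitted effect of over 45% in size.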 The settings on record: HepG2-AhR-luc viability, CellTiter-Fluor, 24 h; series mostly up to 70.3 µM. The procedure, abridged: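 HepG2-AhR-luc (HG2L7.5c1) cells, 4000/well, treated 24 h at 37 C with compound; viability measured as CellTiter-Fluor fluorescence after 30 min in the same wells as the luciferase read.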
For `O=S1(=O)CCCO1`, the Potency entry is “inactive”.

With `CCOC(=O)C(C)Oc1ccc(Oc2cnc3cc(Cl)ccc3n2)cc1` (stereo not given), the Potency entry was “inactive”.

For the compound `COC(=O)CC(=O)OC`, the Potency entry was “inactive”.

In the case of `C=C[Si](OCCOC)(OCCOC)OCCOC`, the Potency entry is “inactive”.

As to `CN(C)/N=N/c1nc[nH]c1C(N)=O`, the Potency entry was “inactive”.

As for `c1ccc2c(c1)[nH]c1ccccc12`, the Potency entry is “inactive”.

For `CCCCCCC(C)O` (stereo not given), the Potency result is “inactive”.

Take `CCC/C=C/C=O`: the Potency result was “inactive”.

With `CCCCCCCCCCCCO`, the Potency entry is “inactive”.

`CC(C)[N+](C)(CCOC(=O)C1c2ccccc2Oc2ccccc21)C(C)C`: the Potency result is “inactive”.

`C/C=C/C(=O)N(CC)c1ccccc1C`: the Potency result was “inactive”.

For `COC(=O)c1ccc(C)cc1`, the Potency entry was “inactive”.

`CCc1cccc2c3c([nH]c12)C(CC)(CC(=O)O)OCC3` (stereo not given): the Potency result is “inactive”.

For `CCCCCCCCCCCCCO`, the Potency result is “inactive”.

Take `CC(C)=CCO`: the Potency entry was “inactive”.

As to `CC(=O)Oc1c(C)c(C)c2c(c1C)CC[C@@](C)(CCC[C@H](C)CCC[C@H](C)CCCC(C)C)O2`, the Potency entry was “inactive”.

Consider `Cc1ccc(C(C)(C)C)cc1`, for which the Potency result is “inactive”.

For the compound `CCO[Si](CCCNC(N)=O)(OCC)OCC`, the Potency entry was “inactive”.

Regarding `OC[C@H]1O[C@@H]2O[C@H]3[C@H](O)[C@@H](O)[C@@H](O[C@H]4[C@H](O)[C@@H](O)[C@@H](O[C@H]5[C@H](O)[C@@H](O)[C@@H](O[C@H]6[C@H](O)[C@@H](O)[C@@H](O[C@H]7[C@H](O)[C@@H](O)[C@@H](O[C@H]1[C@H](O)[C@H]2O)O[C@@H]7CO)O[C@@H]6CO)O[C@@H]5CO)O[C@@H]4CO)O[C@@H]3CO`, the Potency result was “inactive”.

Take `CC1(C)O[C@@H]2C[C@H]3[C@@H]4C[C@H](F)C5=CC(=O)C=C[C@]5(C)[C@@]4(F)[C@@H](O)C[C@]3(C)[C@]2(C(=O)CO)O1`: the Potency entry is “inactive”.
